Measured values from PubChem BioAssay (EPA / NIEHS).
“And” between values parts separate entries of the source, which are not always exact repeats. Equal values may be shown once. Inconclusive results are not listed. The source made the active and inactive calls. How the source made its calls: active means hit-call score of the fitted dose curve at least 0.9, where 1 is the maximum; inconclusive means response in the unintended direction; inactive means score below 0.9.

Columns and labels:
[1] = ArunA_NOG_NucleusCount: ArunA Biomedical's Neurite Outgrowth (NOG) Assay for Nucleus Count (AID 2283756)
Protocol: ArunA_NOG (Neurite Outgrowth) is a cell-based, image-based assay that uses human H9-derived embryonic differentiated neurons (hNN). Measurements were taken 48 hours after chemical dosing in a 96-well plate.ArunA_NOG_NucleusCount is an assay component measured from the ArunA_NOG assay. It is designed to make measurements of viability related to the number of neurons, using a form of viability reporter, as detected with fluorescence intensity signals by HCS Fluorescent Imaging technology. Data from the assay component ArunA_NOG_NucleusCount was analyzed at the endpoint, ArunA_NOG_NucleusCount, in the positive analysis fitting direction relative to DMSO as the negative control and baseline of activity. Using a type of viability reporter, loss-of-signal activity can be used to understand viability. To generalize the intended target to other relatable targets, this assay endpoint is annotated to the neurodevelopment intended target family, where the subfamily is neurite outgrowth.
Chemical treatment: Differentiated hNN cells were seeded and immediately exposed to test medium for 48 h. Following chemical exposure, cell bodies were stained with Hoechst 33,258 to quantitate viable neuron count and neurites were labeled with bIII-tubulin/DyLight1 488. High content imaging assessed the neurite outgrowth endpoints: neurite total length per neuron (um), neurite count per neuron, and branch points per neurite using the methods described in (Harrill et al 2010). Measurements of hN2 morphology: (Beta)III-Tubulin stained cell cultures were allowed to warm to room temperature. Plates were then loaded into a Cellomics ArrayScan VTI HCS reader high-content imaging system (ThermoFisher Scientific, Waltham, MA) for automated image acquisition and morphometric analyses. This system consists of an epifluorescent microscope with an EXFO X-cite 120 metal-halide arc lamp, motorized imaging objectives, stage and excitation/emission filter wheel and a 12-bit high-resolution CCD camera connected to a Dell Intel Xenon computer terminal with 2 GHz processor. Image acquisition and storage was performed using the vHCS Scan software package, version 6.6.1.4. Matched fluorescent images of Hoechst-stained nuclei and (beta)III-tubulin/DyLight 488 immunolabeled cells were acquired using 365/515 (channel 1) and 475/515 (channel 2) nm excitation/emission filter couplings, respectively, with a 20x objective (Zeiss, Inc., Thornwood, NY). Fixed integration times for image acquisition in each channel were determined by manual sampling of control-treated wells across multiple plates. A matching pseudocolored composite image of Hoechst-stained nuclei (blue) and (beta)III-tubulin/DyLight 488 labeled cell bodies and neurites (green). The Neural Profiling BioApplication performs automated image analysis in a sequential manner as follows. Briefly, nuclei were identified in channel 1 as bright objects on a dark background. Nuclei with size and intensity values outside of the ranges determined a priori for viable cells were identified in the channel 1 image and rejected from further analyses. Spatial coordinates from the channel 1 image were then superimposed on the matching channel 2 image. Cell body masks in channel 2 were then cast based on positional data from channel 1 nuclei and a set of user-defined geometric and signal intensity-based parameters. […] Neurites emerging from the selected cell bodies were then individually traced and measured. […]

[2] = ArunA_NOG_BranchPointsPerNeurite: ArunA Biomedical's Neurite Outgrowth (NOG) Assay for Branch Points Per Neurite (AID 2283759)
Outline: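 Automated image analysis traced neurites (processes >10 um) from valid cell bodies after Hoechst and βIII-tubulin staining. hNN cells from H9 embryonic stem cells, 48 h exposure. Fitted bidirectionally against DMSO.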

[3] = tested on: zebrafish Androgen Receptor (AR), gene 100005148; test: ATG_zfAR_XSP1: Attagene TRANS-FACTORIAL Multi-Species (XSP1) HepG2 Assay for zebrafish Androgen Receptor (AR) (AID 2283771)
Outline: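 HepG2 cells were transiently transfected with a zebrafish AR-GAL4 reporter system and partially stimulated with 3 nM 6-alpha-fluorotestosterone. Reporter mRNA was measured after 24 h dosing by RT-PCR with capillary electrophoresis, and gain-of-signal was fitted relative to DMSO.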

[4] = target: zebrafish Estrogen Receptor (ESR1), esr1 (gene 259252) (UniProt P57717); test: ATG_zfER1_XSP1: Attagene TRANS-FACTORIAL Multi-Species (XSP1) HepG2 Assay for zebrafish Estrogen Receptor (ESR1) (AID 2283772)
Outline: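 Trans-activation readout: transfected zebrafish ER-Gal4 drives a UAS reporter in human HepG2 liver cells. After 24 h compound exposure (medium containing 3 nM 6-alpha-fluorotestosterone), induced reporter transcripts were quantified by RT-PCR with capillary electrophoresis, relative to DMSO.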

[5] = tested on: zebrafish Estrogen Receptor (ESR2B), gene 317733; test: ATG_zfER2b_XSP1: Attagene TRANS-FACTORIAL Multi-Species (XSP1) HepG2 Assay for zebrafish Estrogen Receptor (ESR2B) (AID 2283773)
Outline: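 HepG2 cells transiently transfected with multiple GAL4-UAS reporter units expressing chimeric zebrafish ER2b-Gal4; 24 h chemical exposure with 3 nM 6-alpha-fluorotestosterone present. Reporter mRNA measured by RT-PCR and capillary electrophoresis; gain of signal fitted versus DMSO.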

[6] = tested on: frog Estrogen Receptor (ESR2), gene 100174814; test: ATG_frER2_XSP1: Attagene TRANS-FACTORIAL Multi-Species (XSP1) HepG2 Assay for frog Estrogen Receptor (ESR2) (AID 2283774)
Protocol: (§1) ATG_XSP1_multi-species_TRANS is a cell-based, multiplexed assay created by modifying the existing Attagene TRANS-FACTORIAL system to include a panel of nuclear receptors from some or all the following species: human (Homo sapiens), mouse (Mus musculus), frog (Xenopus laevis), zebrafish (Danio rerio), chicken (Gallus gallus), and turtle (Chrysemys picta). The ECOTOX-FACTORIAL format uses HepG2, a human liver cell line, with measurements taken at 24 hours after chemical dosing in a 24-well plate. Xsp1 included 3 nM 6-alpha-fluorotestosterone to partially stimulate the androgen receptor.ATG_frER2_XSP1 is one of 29 assay components measured or calculated from the ATG_XSP1_multi-species_TRANS assay. It is designed to make measurements of mRNA induction, a form of inducible reporter, as detected with fluorescence intensity signals by Reverse transcription polymerase chain reaction (RT-PCR) and Capillary electrophoresis technology.The assay endpoint ATG_frER2_XSP1 was analyzed in the positive analysis fitting direction relative to DMSO as the negative control and baseline of activity. Using a type of inducible reporter, measures of mRNA for gain-of-signal activity can be used to understand the reporter gene at the transcription factor-level as they relate to the gene ER. Furthermore, this assay endpoint can be referred to as a primary readout, because this assay has produced multiple assay endpoints where this one serves a reporter gene function. To generalize the intended target to other relatable targets, this assay endpoint is annotated to the nuclear receptor intended target family, where the subfamily is steroidal.
Human liver HepG2 cells are transiently transfected with multiple reporter transcription units (MRTUs) in 6-well plates using FuGene 6 reagent (Roche; 3 ml FuGene/1 mg DNA). The MRTU constructs are regulated by a cis-regulating element (promoter). […] A major difference between the CIS and TRANS system is that in CIS activities of endogenous TFs are measured, whereas the TRANS assay evaluates changes in activities of exogenous, chimeric NR-Gal4 proteins. […] At the end of 24 hour incubation, total RNA was isolated using TriZol reagent (Invitrogen). The isolated RNA is then reverse-transcribed using oligo(dT) primer and Mo-MLV reverse transcriptase (Invitrogen) with DNAse I (Ambion) treatment for 30 min. The one-tenth of the produced cDNA was amplified by PCR using Taq DNA polymerase (Invitrogen) and two reporter sequence-specific primers. The PCR products were fluorescently labeled by primer extension with 6-arboxyfluorescein (6-FAM) 5'-labeled reporter sequence-specific primer (2 min at 95 C, 20 s at 68 C and 10 min at 72 C) and these products were digested with 5U of HpaI (New England Biolabs) for 2h at 37 C. The fragments were purified using Qiaquick PCR columns (Qiagen), analyzed on an ABI 3130xL genetic analyzer (Applied Biosystems) with peak positions identified by using a set of X-rhodamine (ROX)-labeled MapMarker1000 molecular weight standards (BioVentures). The raw capillary electrophoresis data was processed using Attagraph software (Attagene).

[7] = target: Luciferin 4-monooxygenase (Photinus pyralis) (UniProt P08659); test: CCTE_Simmons_QuantiLum_inhib_2: CCTE's Firefly Luciferase Inhibition Assay, Simmons Lab (AID 2283767);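 on AC50: potency for inhibitors that lower luciferase luminescence relative to DMSO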
Outline: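 Luminescence loss relative to DMSO vehicle defines inhibition; detection reagent containing 150 uM D-luciferin and 147 uM dATP (final, pH 7.8) is injected immediately before each read. Enzyme is preincubated with an 8-point titration (5 nM–87.5 uM final) for 30 min at 37C.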

[8] = ArunA_NOG_NeuriteLength: ArunA Biomedical's Neurite Outgrowth (NOG) Assay for Neurite Length (AID 2283757)
Outline: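 Differentiated human H9-derived neurons were exposed for 48 h from seeding, then stained with Hoechst and βIII-tubulin. Automated high-content imaging gave total neurite length per valid neuron, counting processes >10 um. Loss of signal was scored versus DMSO.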

[9] = ArunA_NOG_NeuritesPerNeuron: ArunA Biomedical's Neurite Outgrowth (NOG) Assay for Neurites Per Neuron (AID 2283758)
Outline: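 Differentiated human H9-derived neurons exposed to chemicals for 48 h from seeding, then stained with Hoechst and βIII-tubulin/DyLight 488. Automated imaging counted neurites (processes >10 um) per valid neuron; loss of signal versus DMSO scored.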

[10] = tested on: chicken Androgen Receptor (AR), gene 422165; test: ATG_chAR_XSP1: Attagene TRANS-FACTORIAL Multi-Species (XSP1) HepG2 Assay for chicken Androgen Receptor (AR) (AID 2283768)
Protocol: as §1, with “receptor.ATG_chAR_XSP1” for “receptor.ATG_frER2_XSP1”, “ATG_chAR_XSP1” for “ATG_frER2_XSP1”, “Using a type of inducible reporter, measures of mRNA for gain-of-signal activity can be used to understand the reporter gene at the transcription factor-level as they relate to the gene ER.” left out, “To generalize the intended target to other relatable targets, this assay endpoint is annotated to the nuclear receptor intended target family, where the subfamily is steroidal.” left out

Sequence of zebrafish Estrogen Receptor (ESR1), esr1 (gene 259252) (P57717 whole entry, looked up, the tested form may be a part): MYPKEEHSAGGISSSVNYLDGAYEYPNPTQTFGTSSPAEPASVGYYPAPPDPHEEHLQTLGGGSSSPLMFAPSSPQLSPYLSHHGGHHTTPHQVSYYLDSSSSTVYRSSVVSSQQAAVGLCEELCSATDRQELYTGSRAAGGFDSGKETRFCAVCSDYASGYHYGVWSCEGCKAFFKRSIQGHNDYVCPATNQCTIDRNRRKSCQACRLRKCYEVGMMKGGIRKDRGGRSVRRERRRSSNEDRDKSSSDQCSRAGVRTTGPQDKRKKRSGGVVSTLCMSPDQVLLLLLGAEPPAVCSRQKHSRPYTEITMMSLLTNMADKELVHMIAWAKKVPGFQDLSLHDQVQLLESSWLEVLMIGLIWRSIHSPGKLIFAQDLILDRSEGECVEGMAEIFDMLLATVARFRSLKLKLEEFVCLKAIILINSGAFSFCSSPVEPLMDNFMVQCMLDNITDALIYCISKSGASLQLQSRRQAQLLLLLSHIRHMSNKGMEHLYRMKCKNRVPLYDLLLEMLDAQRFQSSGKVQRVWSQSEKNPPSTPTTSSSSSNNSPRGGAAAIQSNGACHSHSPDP
Sequence of Luciferin 4-monooxygenase (Photinus pyralis) (P08659 whole entry, looked up): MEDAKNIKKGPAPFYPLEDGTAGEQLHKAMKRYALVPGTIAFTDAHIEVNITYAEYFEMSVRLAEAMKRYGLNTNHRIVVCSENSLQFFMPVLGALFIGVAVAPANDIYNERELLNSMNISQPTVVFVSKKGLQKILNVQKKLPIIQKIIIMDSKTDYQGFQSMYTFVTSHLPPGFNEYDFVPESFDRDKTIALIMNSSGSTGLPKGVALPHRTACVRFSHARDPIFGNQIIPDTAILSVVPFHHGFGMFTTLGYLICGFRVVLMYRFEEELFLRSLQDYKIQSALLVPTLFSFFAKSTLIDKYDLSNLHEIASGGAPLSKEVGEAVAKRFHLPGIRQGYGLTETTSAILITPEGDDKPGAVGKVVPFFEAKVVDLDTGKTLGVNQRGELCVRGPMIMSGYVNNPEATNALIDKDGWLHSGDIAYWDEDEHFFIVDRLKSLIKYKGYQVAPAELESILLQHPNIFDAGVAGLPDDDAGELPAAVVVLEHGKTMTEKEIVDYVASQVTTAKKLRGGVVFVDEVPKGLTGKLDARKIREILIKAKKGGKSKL

In the case of `C[Si](Cn1cncn1)(c1ccc(F)cc1)c1ccc(F)cc1`, the outcome [1] is reported as “inactive” and the outcome [2] is reported as “inactive”.

In the case of `CCc1cccc(C)c1N(C(=O)CCl)C(C)COC` (configuration not stated), the outcome [3] is reported as “inactive”, the outcome [4] is reported as “inactive” and the AC50 [5] is reported as 35.8 µM (active). The AC50 [6] was 48.9 µM (active).

For `CCOC(=O)CC(SP(=O)(OC)OC)C(=O)OCC` (configuration not stated), the outcome [7] was “inactive”.

In the case of `COP(=O)(OC)SCn1c(=O)oc2cc(Cl)cnc21`, the outcome [7] is reported as “inactive”.

With `CCOP(=S)(OCC)OC(Cl)C(Cl)(Cl)Cl` (configuration not stated) the outcome [7] was “inactive”.

In the case of `CCOP(=S)(Oc1cnc(C(C)(C)C)nc1)OC(C)C` (configuration not stated), the AC50 [7] is reported as 61.8 µM (active).

In the case of `S=C1NCCN1`, the outcome [1] is reported as “inactive”, the outcome [2] is reported as “inactive” and the AC50 [7] is reported as 1.9 µM (active).

With `CCOP(=O)(SC(C)CC)N1CCSC1=O` (configuration not stated) the outcome [7] was “inactive”.

For `CCCSP(=O)(OCC)SCCC`, the outcome [7] was “inactive”.

For `CCOP(=S)(OCC)Oc1ccc2c(C)c(Cl)c(=O)oc2c1`, the outcome [7] was “inactive”, the AC50 [5] was 44.6 µM (active) and the AC50 [6] was 34.6 µM (active).

In the case of `N#CSCSC#N`, the AC50 [7] is reported as 53.8 µM (active).

With `O=[N+]([O-])c1cc(C(F)(F)F)c(Cl)c([N+](=O)[O-])c1Nc1ncc(C(F)(F)F)cc1Cl` the outcome [1] was “inactive”.

For `CC1=NNC(=O)N(/N=C/c2cccnc2)C1`, the AC50 [1] was 59.4 µM (active), the AC50 [8] was 73.8 µM (active) and the AC50 [9] was 65 µM (active). For the same molecule, the AC50 [2] was 66.2 µM (active).

In the case of `CCC(=NOC/C=C/Cl)C1=C(O)CC(C2CCOCC2)CC1=O` (configuration not stated), the outcome [7] is reported as “inactive”.

In the case of `C=C(C)[C@H]1Cc2c(ccc3c2O[C@@H]2COc4cc(OC)c(OC)cc4[C@@H]2C3=O)O1`, the outcome [7] is reported as “inactive”.

For `O=c1ccc(=O)[nH][nH]1`, the outcome [7] was “inactive”.

For `CSC1=N[C@@](C)(c2ccccc2)C(=O)N1Nc1ccccc1`, the outcome [7] was “inactive”.

In the case of `CCC(=O)Nc1ccc(Cl)c(Cl)c1`, the outcome [7] is reported as “inactive”.

With `CCCSP(=O)(OCC)Oc1ccc(Br)cc1Cl` (configuration not stated) the outcome [7] was “inactive”.

With `CCOP(=S)(OCC)Oc1cc(C)nc(C(C)C)n1` the outcome [7] was “inactive”.

With `CCOP(=S)(OCC)Oc1ccc([N+](=O)[O-])cc1` the AC50 [7] was 26.9 µM (active).

With `C#CCC1=C(C)C(OC(=O)C2C(C=C(C)C)C2(C)C)CC1=O` (configuration not stated) the outcome [7] was “inactive”, the AC50 [5] was 25.3 µM (active) and the AC50 [6] was 23.4 µM (active).

For `C#CC(C)(C)NC(=O)c1cc(Cl)cc(Cl)c1`, the AC50 [10] was 26.4 µM (active), the outcome [4] was “inactive” and the AC50 [5] was 52.6 µM (active). For the same molecule, the AC50 [6] was 56.3 µM (active).

In the case of `CCOP(=O)(NC(C)C)Oc1ccc(SC)c(C)c1` (configuration not stated), the outcome [7] is reported as “inactive”.

With `CC1(C(=O)Nc2ccc(O)c(Cl)c2Cl)CCCCC1` the outcome [7] was “inactive”.

With `CCCOCC(=Nc1ccc(Cl)cc1C(F)(F)F)n1ccnc1` the AC50 [7] was 36.8 µM (active), the outcome [3] was “inactive” and the outcome [4] was “inactive”. The outcome [5] was “inactive” and the AC50 [6] was 2.94 µM (active).

For `COP(=O)(NC(C)=O)SC` (configuration not stated), the AC50 [7] was 37.5 µM (active).

With `CN(C)[C@@H]1C(=O)C(C(N)=O)=C(O)[C@@]2(O)C(=O)C3=C(O)c4c(O)cccc4[C@@](C)(O)[C@H]3[C@H](O)[C@@H]12` the AC50 [1] was 44.7 µM (active), the AC50 [8] was 78.6 µM (active) and the AC50 [9] was 83.4 µM (active). The AC50 [2] was 89.6 µM (active) and the AC50 [7] was 714 nM (active) and 72.3 µM (active).
